According to PubChem BioAssay (NCI):
Compounds without any hit were thinned out: in the full panel of roughly 79,000, 15% have a hit. Active and inactive are the calls of the source. No stated cut-off is given here; in the data, active means growth inhibition above about 70%; inactive means the rest.

How the values were obtained:
[1] = NCI Yeast Anticancer Drug Screen. Data for the rad50 strain (AID 155);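 further: 0% = growth of vehicle-only cultures of the same strain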; details: S. cerevisiae rad50 strain growth inhibition; at 50.0 µM; stronger effect = higher value
Summary of the method: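 Genetically altered yeast (DNA repair pathway); compound treatment; growth inhibition vs vehicle ctrl.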

[2] = NCI Yeast Anticancer Drug Screen. Data for the mec2-1 strain (AID 157); details: S. cerevisiae mec2-1 strain, at 50.0 µM, stronger effect = higher value
Summary of the method: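 Test agents were screened against the mec2-1 yeast strain, with defined DNA repair or cell cycle alteration. Growth was scored as inhibition against vehicle-only controls.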

[3] = NCI Yeast Anticancer Drug Screen. Data for the sgs1 mgt1 strain (AID 161);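 further: 0% = growth of cultures given vehicle only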; details: S. cerevisiae sgs1 mgt1 strain, at 50.0 µM, stronger effect = higher value
Summary of the method: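 Mutant yeast exposed to compound; growth scored against vehicle-only wells.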

[4] = NCI Yeast Anticancer Drug Screen. Data for the cln2 rad14 strain (AID 165);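 further: 0% = growth equal to vehicle treated cultures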; details: S. cerevisiae cln2 rad14 strain, at 50.0 µM, stronger effect = higher value
Summary of the method: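 Growth of compound-exposed yeast (cln2 rad14 genotype) measured and expressed as inhibition relative to vehicle.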

[5] = NCI Yeast Anticancer Drug Screen. Data for the bub3 strain (AID 167); details: S. cerevisiae bub3 mutant strain, at 50.0 µM, stronger effect = higher value
Summary of the method: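 Yeast carrying a defined mutation is treated with each compound, and growth is compared with that of vehicle-exposed cells to give inhibition.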

[6] = NCI Yeast Anticancer Drug Screen. Data for the mlh1 rad18 strain (AID 175); details: S. cerevisiae mlh1 rad18 strain growth inhibition; at 50.0 µM; stronger effect = higher value
Summary of the method: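 In this whole-cell yeast screen, a strain with altered DNA damage repair is challenged with compound, and its growth is measured against matched vehicle-treated controls.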

Measured: growth inhibition

O=C(O)C(Cc1ccccc1)NS(=O)(=O)Cc1ccccc1 (configuration not stated)
inactive: [1] -14.1% | [2] -8.45% | [3] -4.5% | [4] -4.9% | [5] -8.2% | [6] -2.15%

CC(=O)/C=C1\N(C)c2ccccc2C1(C)C
inactive: [1] 2.1% | [2] -12.3% | [3] -2.05% | [4] -8.55% | [5] -2.9% | [6] -10.9%

CN(C)CCCc1cccc2[nH]c3c(c12)CN(C)CC3
inactive: [1] 22% | [2] -5% | [3] 23.6% | [4] 7.85% | [5] 7.45% | [6] -26%

C/C(C#N)=C1/Nc2ccccc2NC1=O
inactive: [1] 0.55% | [2] 9.25% | [3] -24.6% | [4] -10.4% | [5] 15.1% | [6] 4.55%

c1ccc(C2=NOC3C4CCC(C4)C23)cc1 (configuration not stated)
inactive: [1] -37.6% | [2] -20.4% | [3] -28.4% | [4] -21% | [5] -8.85% | [6] -20.1%

O=C1C(=O)c2ccccc2C(O)=C1c1ccccc1
inactive: [1] 28.6% | [2] 22.8% | [3] 47.2% | [4] 7.75% | [5] 5.6% | [6] 51%

CCOC(=O)c1oc2c(OC)ccc3c2c1CCC3
inactive: [1] 7.7% | [2] 4% | [3] 1.8% | [4] -9.4% | [5] -6.25% | [6] 30.8%

O=P(O)(CP(=O)(c1ccccc1)c1ccccc1)c1ccccc1
inactive: [1] 15.3% | [2] 7.25% | [3] 15.9% | [4] 16.2% | [5] 5.9% | [6] 10.9%

CC(C)(C)OC(=O)NC(C)(C)C(=O)NCCC(=O)O
inactive: [1] 0% | [2] -70% | [3] -1.8% | [4] 3.35% | [5] -15.2% | [6] -13.5%

CCC(C)NC(=O)/C=C/c1ccccc1 (configuration not stated)
inactive: [1] 31.9% | [2] 17.1% | [3] 14.4% | [4] 12.4% | [5] -1.1% | [6] 6.65%

CCc1c(CNc2ccc(C(=O)NC(CC(=O)O)C(=O)O)cc2)ccc2nc(N)nc(N)c12 (configuration not stated)
inactive: [1] 5.5% | [2] -0.5% | [3] 11.9% | [4] 2.85% | [5] -4% | [6] 5.6%

CNC(=O)C1CCCN1C(=O)C(Cl)Cl (configuration not stated)
inactive: [1] -1.95% | [2] -10.6% | [3] 0.9% | [4] -21.9% | [5] -10.8% | [6] 14.2%

Clc1ccc(SCc2csc(-c3ccc(Cl)cc3)n2)cc1
inactive: [1] -27.5% | [2] -41.8% | [3] -19.1% | [4] -27.8% | [5] -6.8% | [6] -29.8%

CCOC(=S)SC(=S)SC(=S)OCC
inactive: [1] 1.15% | [2] -27.1% | [3] 2.6% | [4] -27.8% | [5] -7.75% | [6] -22.2%

Cn1c2ccccc2c2nn3cnnc3nc21
inactive: [1] 18.1% | [2] 41.3% | [3] -3.3% | [4] 25.5% | [5] 22.1% | [6] -1.95%

CC[C@@H]1CN(C)[C@H]2Cc3c([nH]c4ccccc34)C(=O)C[C@H]1C2C(=O)OC (some centres not stated)
inactive: [1] 13.5% | [2] -14.5% | [3] -19.6% | [4] -47.3% | [5] -26.2% | [6] 18.7%

Cc1cc(Cl)c(Cl)cc1Cl
inactive: [1] 13% | [2] 5.7% | [3] -6.5% | [4] -4% | [5] -6.35% | [6] 2.3%

CC1=NC2c3c(-c4ccc(Cl)cc4)cn(-c4ccc(C)cc4)c3N=CN2N1 (configuration not stated)
inactive: [1] 7.75% | [2] -5.9% | [3] -16.6% | [4] 15.8% | [5] 0.5% | [6] -1.6%

Nc1ccc(Cl)cc1Br
inactive: [1] 6.35% | [2] 22.4% | [3] -6.5% | [4] 5.5% | [5] -7.05% | [6] 8.6%

O=C(OCC(Br)C(Br)c1ccccc1)c1ccccc1 (configuration not stated)
inactive: [1] -13.3% | [2] -12.6% | [3] -2% | [4] -1.4% | [6] -27.6%
active: [5] 73.6%

Cc1ccccc1C(=O)OC1CCCCC1
inactive: [1] 9.2% | [2] -13.1% | [3] -9.65% | [4] -39.5% | [5] 9.8% | [6] 5.7%

O=NN(CCCl)C(=O)NC1c2cc(Cl)ccc2-c2c(Cl)cc(Cl)cc21 (configuration not stated)
inactive: [2] 59.3% | [4] 48.5% | [5] 22.8%
active: [1] 84.3% | [3] 73.7% | [6] 86.5%

N=C1/C(=C/c2ccco2)C(=O)N=C2SC=NN12
inactive: [1] 7.75% | [2] 19.1% | [3] 13.2% | [4] -9.6% | [5] -5.6% | [6] 20.9%

O=C(O)c1cccc2c1CCCC2
inactive: [1] -2.7% | [2] 7.35% | [3] -21.6% | [4] 0.05% | [5] -11.6% | [6] 8.05%

CNC(=S)N/N=C/c1nc2ccccc2c(=O)n1-c1ccc(Cl)cc1
inactive: [1] 19.6% | [2] 0.75% | [3] 36.6% | [4] 2.55% | [5] -2.5% | [6] 10.2%

Nc1nnc(CCCCCCCc2nnc(N)o2)o1
inactive: [1] -6.25% | [2] 12.6% | [3] 3.45% | [4] 7.5% | [5] 6.85% | [6] 13.2%

Cc1c(N)cc2c(c1[N+](=O)[O-])C(C)(C)CC2(C)C
inactive: [1] 3.15% | [2] -14.1% | [3] 1.6% | [4] -5.2% | [5] 11.9% | [6] -0.85%

O=[N+]([O-])c1cccc(Cc2nncc3ccccc23)c1
inactive: [1] 4.15% | [2] 35.9% | [3] 17.6% | [4] 0.05% | [5] 44.5% | [6] 17.7%

O=Cc1ccc(-c2ccc(S(=O)(=O)O)cc2)o1
inactive: [1] -35.5% | [2] 6.85% | [3] -41.3% | [4] 25.8% | [5] 3.55% | [6] -3.2%

O=[N+]([O-])c1ccc(P(=O)(Nc2ccc(Cl)cc2)Nc2ccc(Cl)cc2)cc1
active: [1] 95.7% | [2] 96.8% | [3] 95.1% | [4] 91.8% | [5] 94.8% | [6] 97.1%

CCCNC(=O)Nc1ccc(OC)cc1Cl
inactive: [1] -12.1% | [2] -9.45% | [3] -1.65% | [4] -59.3% | [5] -6.3% | [6] -15.6%

Cc1ccc2nc(C)cc(NC(=O)c3ccccc3)c2c1
inactive: [1] 13.6% | [2] 8.45% | [3] 8.55% | [4] -18.1% | [5] -5.3% | [6] 24.2%

COc1ccc(-c2ccccc2)cc1NC(C)=O
inactive: [1] 9.8% | [2] 15.2% | [3] 6.75% | [4] 20.9% | [5] 14% | [6] 16.5%

C=CCNc1ccc(Cl)cc1Cl
inactive: [1] -3.5% | [2] -6.25% | [3] -21.9% | [4] -54.4% | [5] -8.75% | [6] 12.6%

OCC1=CCCCC1
inactive: [1] 6.95% | [2] 1.85% | [3] -6.65% | [4] 12.7% | [5] -14.5% | [6] 0.25%

Nc1nc2c(C(=O)N3CCCC3)nnn2c2cccc(Cl)c12
inactive: [1] -4.45% | [2] -11.7% | [3] 17% | [4] 18.3% | [5] 9.9% | [6] 0.05%

O=C(O)C(c1ccccc1)C(F)(F)F (configuration not stated)
inactive: [1] -1.45% | [2] 11.1% | [3] 2.45% | [4] -10.4% | [5] -2.1% | [6] 0.85%

CC1=CNNc2ccccc21
inactive: [1] -2.6% | [2] 1.45% | [3] -4.6% | [4] 8% | [5] -14.4% | [6] 5.1%

COc1cc(C)c2cccc(C)c2n1
inactive: [1] 6.6% | [2] 3.85% | [3] -0.4% | [4] -32.2% | [5] -8.8% | [6] 8.7%

O=C(NNC1CCN(Cc2ccccc2)CC1)c1ccccc1
inactive: [1] 12.5% | [2] -18% | [3] 5.35% | [4] 16.9% | [5] 2.5% | [6] 13.4%

CCCCCCCCCCCCCCCCCC[N+](C)(C)Cc1c(Cl)c(Cl)c(Cl)c(Cl)c1Cl
inactive: [1] 10.8% | [2] 8.9% | [3] 20.4% | [4] -18.9% | [5] 24.6% | [6] 1.65%

COc1cc2ccc3c4cc(OC)c(OCc5ccccc5)cc4cnc3c2cc1OC
inactive: [1] 40.5% | [2] 0.45% | [3] 4.9% | [4] 18.9% | [5] 27.4% | [6] 23%
